These results are taken from PubChem BioAssay (EPA / NIEHS).

SMILES strings stand for the structures. Activity calls are given as the source filed them. How the source made its calls: active means hit-call score of the fitted dose curve at least 0.9, where 1 is the maximum; inactive means score below 0.9.

By AC50 is commonly meant the midpoint of the concentration-response curve, whichever way the signal moves.

Read-out in the assay: Peroxisomal acyl-coenzyme A oxidase 1 (ACOX1) gene, ACOX1 (gene 51)
The experiment in a line: LTEA_HepaRG_ACOX1: Life Technologies and Expression Analysis (LTEA) Assay for Peroxisomal acyl-coenzyme A oxidase 1 (ACOX1) gene using HepaRG (AID 2283467). The note with it: mRNA level, 48 h; actives raise or lower the signal. The protocol:
LTEA_HepaRG is a cell based, multiplexed-readout assay that uses HepaRG, a human liver cell line, with measurements taken at 48 hours after chemical dosing on a 96-well plate.LTEA_HepaRG_ACOX1 is one of 102 assay component(s) measured in the LTEA HepaRG cell culture assay. It is a marker of Steatosis.Data from the assay component LTEA_HepaRG_ACOX1 was analyzed into 1 endpoint. This assay endpoint, LTEA_HepaRG_ACOX1, was analyzed with bidirectional fitting relative to DMSO as the negative control and baseline of activity. Using a type of inducible reporter, measures of mRNA induction for gain or loss-of-signal activity can be used to understand regulation of transcription factor activity. To generalize the intended target to other relatable targets, this assay endpoint is annotated to the oxidase intended target family, where the subfamily is steatosis.
A total of 1060 chemcials from the ToxCast library were tested in eight-point concentration-response experiments. Cell culture and cytotoxicity assays were conducted at Thermo Fisher Scientific's Custom Services facility (Madison, WI). A single lot of human HepaRG cells (Thermo Fisher Scientific, Frederick, MD) was used for the cell culture experiments. 96-well format collagen type I coated plates of human HepaRG cells were prepared using established methods. Briefly, cryopreserved HepaRG cells were thawed, plated at a density of approximately 100,000 cells/well in HepaRG Thaw, Plate, and General Purpose media (HPRG770, Thermo Fisher Scientific), and incubated for 48 hours. 0.5% DMSO was selected as vehicle control to balance the requisite need of DMSO in HepaRG cultures to maintain differentiation (for example, baseline metabolism, proportions of hepatocytes vs. cholangiocytes), while enabling further hepatic receptor pathway activation (for example, PXR and CAR) in response to chemical exposure. 48 hours after plating, the culture medium was replaced with HepaRG Serum-Free Incudtion Media. Cells were exposed to each test chemical in duplicate and maintained in CO2 incubators for another 48 hours. Chemical plates were thawed to room temperature and 200x concentrations of treatment groups were prepared. 8-point conentration-reponse curves were made with the highest exposure at 100 uM, followed by half-log dilutions, all in 0.5% DMSO. Each test plate contained variouse controls, induction positive controls (1mM phenobarbital), cytotoxicity positive controls ([…] aflatoxin B1), vehicle controls (0.5% DMSO), and total lysis controls (0.5% DMSO). Cell morphology images were taken using an Essen IncuCyte FLR automated microscope, with six 96-well plates imaged in about 24 minutes. Images were captured and exported and JPEG files. Spent culture media was transfered to black-well plates for the LDH assay, and remaining media was sorted at -80 C for later use. Cells were treated with RLT buffer and frozen until shipped for gene expression analysis. Total RNA was isolated from the cell suspension in 75 uL of Buffer RLT (Qiagen, Germantown, MD 20874) by Quintiles/Expression Analysis (Durham, NC) using a custom isolation procedure. Total RNA from each plate well was transferred to a preamplification plate. Fluidigm's 96.96 Dynamic ArrayTM (Fluidigm, Amsterdam, the Netherlands) technology was used for gene expression analyses by quantitative reverse transcription polymerase chain reaction (qRT-PCR, performed by Quintiles/Expression Analysis, Durham, NC)89. Standard TaqManTM Assays (Applied Biosystems/ThermoFisher Scientific, Foster City, CA) were used to assess the expression of 93 genes selected based on their selectivity and sensitivity to important hepatic receptors known to be modulated by environmental chemicals; importance in human hepatocyte functionality; and hepatotoxicity. […]
For `O=C(NO)C1(NS(=O)(=O)c2ccc(Oc3ccc(F)cc3)cc2)CCOCC1`, the outcome was inactive. As for `NC(=O)N1c2ccccc2C=Cc2ccccc21`, the molecule was classed as inactive. Turning to `O=C1CN(N=Cc2ccc([N+](=O)[O-])o2)C(=O)N1`, the outcome was inactive. As to `O=c1[nH]cnc2c1ncn2[C@H]1CC[C@@H](CO)O1`, the outcome was inactive. With `NC(=O)NN=Cc1ccc([N+](=O)[O-])o1`, the call was inactive. Same read-out and setting: as for `CCCCCCCCCC`, the entry is “inactive”; as for `COCc1nnc(-c2ccc[n+]([O-])c2)n1-c1c(Cl)c(Cl)cc2[nH]c(=O)c(=O)[nH]c12`, “inactive”. As to `CCCc1ccccc1`, the call was inactive.

As for `c1ccc(C(O[C@@H]2CCCN(CCc3ccc4c(c3)OCO4)C2)c2ccccc2)cc1`, the AC50 is 75.9 µM (active). On the same count and under the same terms, as for `Cc1nccn1-c1ccc(Sc2cccc(C3(C(N)=O)CCOCC3)c2)cc1`, the figure is 12.2 µM (active).

As to `CCOC(N)=O`, the call was inactive. With `CCCCN1C(=O)[C@@H]([C@H](O)C2CCCCC2)NC(=O)C12CCN(Cc1ccc(Oc3ccc(C(=O)O)cc3)cc1)CC2`, the AC50 is 2.79 µM (active).

Consider `CC(C)C(=O)Nc1ccc([N+](=O)[O-])c(C(F)(F)F)c1`, for which the half-maximal activity concentration (AC50) was 72.4 µM (active). As to `Cn1cc[nH]c1=S`, the molecule was classed as inactive. For the molecule `CCOc1ccc2[nH]cc(C(=O)NCc3ccccc3)c(=O)c2n1`, the outcome was inactive. Still for that read-out and setting: as for `OC(CCl)CCl`, the entry is “inactive”.

As for `c1ccc2ncccc2c1`, the molecule was classed as inactive. On to `OCCOCCOCCO`, for which the molecule was classed as inactive.

Turning to `OC[C@H]1O[C@@H]2O[C@H]3[C@H](O)[C@@H](O)[C@@H](O[C@H]4[C@H](O)[C@@H](O)[C@@H](O[C@H]5[C@H](O)[C@@H](O)[C@@H](O[C@H]6[C@H](O)[C@@H](O)[C@@H](O[C@H]7[C@H](O)[C@@H](O)[C@@H](O[C@H]1[C@H](O)[C@H]2O)O[C@@H]7CO)O[C@@H]6CO)O[C@@H]5CO)O[C@@H]4CO)O[C@@H]3CO`, the outcome was inactive. As for `CCCC(CCC)C(=O)O`, the result was inactive. As to `CCn1nc(C)c2c1C(=O)NCC(c1ccc(O)cc1)=N2`, the molecule was classed as inactive. `O=C(O)c1cccc(C[C@@H]2COc3ccc(OCc4nc5cc(F)ccc5s4)cc3[C@@H]2O)c1`: the result was inactive. The same measure, in the same setting: the entry for `COS(C)(=O)=O` is “inactive”; for `CCCOc1ccc(S(=O)(=O)N2CCN(CC)CC2)cc1-c1nc2c(CC)n(Cc3ccccn3)nc2c(=O)[nH]1` it is “inactive”. On to `CC1(C)C(=O)N(Cl)C(=O)N1Cl`, for which the molecule was classed as inactive.

For `C[C@]12C=CC(=O)C=C1CC[C@H]1[C@@H]3C[C@@H](O)[C@](O)(C(=O)CO)[C@@]3(C)C[C@H](O)[C@@]12F`, the call was inactive. Turning to `CCc1cccc(CC)c1N`, the molecule was classed as inactive. The same measure, in the same setting: as for `Cc1nc(-c2ccccn2)ncc1C(=O)Nn1cc(C)c2cc(F)ccc21`, the entry is “inactive”; as for `OC[C@H]1O[C@@](CO)(O[C@H]2O[C@H](CO)[C@@H](O)[C@H](O)[C@H]2O)[C@@H](O)[C@@H]1O`, “inactive”; as for `OCC(CO)(CO)CO`, “inactive”. Consider `C=CCc1cc(S(=O)(=O)c2ccc(O)c(CC=C)c2)ccc1O`, for which the AC50 was 79.8 µM (active). With `c1ccc2cc3ccccc3cc2c1`, the result was inactive. As to `O=C(O)c1cccc(C(=O)O)c1`, the result was inactive. With `CC[C@H](C)C(=O)O[C@H]1C[C@H](O)C=C2C=C[C@H](C)[C@H](CC[C@@H](O)C[C@@H](O)CC(=O)O)[C@H]21`, the result was inactive. For the molecule `C=CN1CCCC1=O`, the result was inactive. The same measure, in the same setting: as for `OC(Cn1cncn1)(Cn1cncn1)c1ccc(F)cc1F`, the entry is “inactive”; as for `CCCCCCOC(=O)CC(CC(=O)OCCCCCC)(OC(=O)CCC)C(=O)OCCCCCC`, “inactive”. The same measure, in the same setting: as for `CCCCCCCC1CCC(=O)O1` (stereo not given), the entry is “inactive”; as for `CCCCCCCCCCCCCCCCOS(=O)(=O)O`, “inactive”. As for `COc1cc(C(C)C)c2c(c1)S(=O)(=O)N(COc1cc(=O)n3cccc(OCCN4CCCCC4)c3n1)C2=O`, the AC50 is 19.8 µM (active).
